These results are taken from PubChem BioAssay AID1719 (National Center for Advancing Translational Sciences (NCATS), 2009).

The structures appear in SMILES notation. Some of the results follow. Inconclusive results are not listed. The source made the active and inactive calls.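 The calls were made as follows: active = compounds whose electron micrographs showed tau fibrils broken into shorter filaments or fragments, graded high on fibril breakup; inconclusive = micrographs gave an unclear fibril picture; inactive = the rest.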

Microtubule-associated protein tau (Homo sapiens), sequence (P10636 561-689 P618L limits assumed): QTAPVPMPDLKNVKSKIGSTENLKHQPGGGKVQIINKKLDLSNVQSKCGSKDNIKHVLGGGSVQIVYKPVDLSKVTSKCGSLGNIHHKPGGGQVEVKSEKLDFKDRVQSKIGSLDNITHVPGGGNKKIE

This assay has as its target Microtubule-associated protein tau (Homo sapiens) (UniProt P10636). Put plainly: Transmission Electron Microscopy Assay for Inhibitors of Tau Fibrillization. Conditions: recombinant tau K18 P301L (four-repeat tau fragment) fibrillization, TEM grading; hits give high values. The text has this:
NIH Molecular Libraries Probe Production Network [MLPCN] NIH Chemical Genomics Center [NCGC] MLPCN Grant: X01 MH083262-01 Assay Provider: Carlo Ballatore, University of Pennsylvania NCGC Assay Overview: The microtubule-associated protein tau is an abundant protein in the axons of neurons that stabilizes microtubules. With its ability to modulate microtubule dynamics, tau contributes directly or indirectly, to key structural and regulatory cellular functions. Particularly important is the influence tau exerts on axonal transport, which allows signaling molecules, trophic factors and other essential cellular constituents to travel along the axons. Under pathological conditions, tau becomes sequestered into insoluble aggregates called neurofibrillary tangles. This phenomenon is believed to have pathological consequences by promoting axonal transport deficits that ultimately lead to synaptic dysfunction and neuronal loss. The ability of compounds to block tau fibrillization was visualized using transmission electron microscopy (TEM). Samples from the tau ThT confirmation assay treated with 100 uM compound (AID 1558) were centrifuged and imaged using TEM. […]
On to `CCN(CC)c1ccc2oc(=O)c(C)nc2c1`, for which the fibril grade (0 = clumped fibrils, 4 = only tiny pieces) is 4 (active).
